The panel holds about 83,000 compounds, 20% with a hit somewhere; the sample as a whole holds those more often.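 Growth was measured after 48 h exposure to one concentration of compound in 96-well plates. Values under 10 count as active.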 Active and inactive are the calls of the source.
tested on: MDA-MB-231 breast; test: NCI-60 one-dose screen, 48 h (100 = growth as untreated, 0 = no growth, -100 = all killed); settings: 10 µM unless noted

Structure (SMILES) | growth
CCCC(=O)CC(C)=O.CCCC(=O)CC(C)=O.[Cu] | 120% (inactive)
COc1ccc(C2Nc3ncnc(N)c3N=C3c4ccccc4C(=O)C32)cc1 (stereo unspecified) | 97.9% (inactive)
Nc1nc(N)c2c(n1)NC1(C=C(O)c3ccccc31)C1=C(N2)c2ccccc2C1=O (stereo unspecified) | 107% (inactive)
CCOC(=O)c1cnc2ccc(Cl)cc2c1NCCCN(C)C | 15.8% (inactive)
CCCCCCc1cc2cc(-c3nc4ccccc4[nH]3)c(=Nc3ccccc3C)oc2cc1O | 41.6% (inactive)
OC(c1ccccc1)c1nnc(SCc2ccccc2)n1Cc1ccccc1 (stereo unspecified) | 103% (inactive)
CC(=O)O[C@@H]1/C=C/C(=O)N[C@@H](C)CCC/C=C/[C@@H]2CCC[C@H]21 | 122% (inactive)
COc1ccc(C2Nc3nc(OC)n(C)c(=O)c3N=C3c4ccccc4C(=O)C32)cc1 (stereo unspecified) | 92.2% (inactive)
CN1CCN(c2nc(Nc3ccc(O)cc3)nc3ccccc23)CC1 | 66.2% (inactive)
COc1ccc(/C=C2\SC(=Nc3ccccc3)NC2=O)cc1 | -83% (active)
CCOC(=O)c1cc2c(n1Cc1cc(OC)c(OC)c(OC)c1)-c1oncc1CCC2 | 12.3% (inactive)
Cn1c2c(c(=O)[nH]c1=O)NC1=C(C(=O)c3ccccc31)C1(C=C(O)c3ccccc31)N2 (stereo unspecified) | 105% (inactive)
FC(F)(F)c1cccc(Nc2nc(-c3ccccc3)nc3ncccc23)c1 | 44% (inactive)
O=C(Nc1ccc(Cl)cc1)c1cc2ccccc2cc1OP(=O)(O)O | 55.5% (inactive)
COC(=O)/C(=C\c1c(-c2ccccc2)[nH]c2ccccc12)S(C)(=O)=O | 49.7% (inactive)
Nc1ccc(C2c3ccccc3Oc3ccccc32)cc1 | 104% (inactive)
N#CC(C#N)=Cc1c(-c2ccccc2)[nH]c2ccccc12 | 50.2% (inactive)
CCCCc1ccc(NS(=O)(=O)c2cc3c4c(c2)CCN4C(=O)CC3)cc1 | 35.7% (inactive)
O=C(CSc1ncccc1C(=O)O)Nc1ccc(Oc2ccccc2)cc1 | 124% (inactive)
N#C/C(=C\c1c(-c2ccccc2)[nH]c2ccccc12)C(=O)c1ccccc1 | 71.3% (inactive)
O=C1/C=C/[C@@H](O)[C@@H]2C[C@@H](O)C[C@H]2/C=C/CCCCO1 | -21.2% (active)
CCCC(c1nnnn1C1CCCCC1)N1CCN(C(=O)c2ccco2)CC1 (stereo unspecified) | 63.9% (inactive)
Nc1nc(Nc2cccc(F)c2)nc2ccccc12 | 43.7% (inactive)
CC(C)(C)c1ccc(C2CC(=O)C3=C(C2)Nc2ccccc2N(C(=O)c2ccccc2Cl)C3c2ccc(F)cc2)cc1 (stereo unspecified) | 15.7% (inactive)
O=CCCCC(O)C=O (stereo unspecified) | 115% (inactive)
CN(O)c1nc(N(C)O)nc(N2CCOCC2)n1 | 56% (inactive)

tested on: RXF 393 renal; test: as above; settings: 10 µM unless noted

Structure (SMILES) | growth
COc1ccc(OC)c(N(CCN2C(=O)c3ccccc3C2=O)C(=O)CCl)c1 | 58.7% (inactive)
O=C(NC1CCN(Cc2ccccc2)CC1)c1cc(C(=O)NC2CCN(Cc3ccccc3)CC2)cc(C(=O)NC2CCN(Cc3ccccc3)CC2)c1 | 60.1% (inactive)
CCOC(=O)c1c(Cl)c2c(n1Cc1ccccc1)-c1oncc1CCC2 | 64.3% (inactive)
O=C(/C=C/c1ccccn1)c1ccc(OCc2nnc(-c3ccc(Cl)cc3)o2)cc1 | -71.7% (active)
Cc1cc(Nc2ccc(OCc3ccccc3)cc2)nc2cc(O)ccc12 | 93.7% (inactive)
CCOc1ccccc1CN1CCc2nc3cc(C(C)(C)C)[nH]n3c(=O)c2C1 | 93.5% (inactive)
O=C(NC(=S)Nc1cccc(NC(=S)NC(=O)c2ccccc2)c1)c1ccccc1 | 85.4% (inactive)
CCCC(=O)CC(C)=O.CCCC(=O)CC(C)=O.[Cu] | 122% (inactive)
CCOC(=O)c1cnc2ccc(Cl)cc2c1NCCCN(C)C | -3.24% (active)
CCCCCCc1cc2cc(-c3nc4ccccc4[nH]3)c(=Nc3ccccc3C)oc2cc1O | 28.5% (inactive)
CN1CCN(c2nc(Nc3ccc(O)cc3)nc3ccccc23)CC1 | 77.3% (inactive)
COc1ccc(/C=C2\SC(=Nc3ccccc3)NC2=O)cc1 | -95.5% (active)
CCOC(=O)c1cc2c(n1Cc1cc(OC)c(OC)c(OC)c1)-c1oncc1CCC2 | 26.9% (inactive)
FC(F)(F)c1cccc(Nc2nc(-c3ccccc3)nc3ncccc23)c1 | -13.6% (active)
CCCCc1ccc(NS(=O)(=O)c2cc3c4c(c2)CCN4C(=O)CC3)cc1 | 32.5% (inactive)
O=C(CSc1ncccc1C(=O)O)Nc1ccc(Oc2ccccc2)cc1 | 107% (inactive)
CCCC(c1nnnn1C1CCCCC1)N1CCN(C(=O)c2ccco2)CC1 (stereo unspecified) | 65.1% (inactive)
Nc1nc(Nc2cccc(F)c2)nc2ccccc12 | 42% (inactive)
CC(C)(C)c1ccc(C2CC(=O)C3=C(C2)Nc2ccccc2N(C(=O)c2ccccc2Cl)C3c2ccc(F)cc2)cc1 (stereo unspecified) | -3.26% (active)
O=CCCCC(O)C=O (stereo unspecified) | 102% (inactive)

Source: PubChem BioAssay (NCI)
